# Values joined by “and” are separate entries in the source; they are usually repeats but may differ in a detail not shown here. Equal entries are not always repeated. A structure can be active in one record and inactive in another. Active and inactive are the calls of the source. The calls were made as follows: active = hit-call score of the fitted dose curve at least 0.9, where 1 is the maximum; inactive = score below 0.9.
# Legend:
# Conditions in all cases: mRNA level, 48 h; actives raise or lower the signal
# [1] = read-out: Signal transducer and activator of transcription 3 (Homo sapiens) (UniProt P40763); assay: LTEA_HepaRG_STAT3: Life Technologies and Expression Analysis (LTEA) Assay for Signal transducer and activator of transcription (STAT3) using HepaRG (AID 2283529)
# How it was run: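 Differentiated human HepaRG cells in serum-free induction medium were exposed in duplicate for 48 h to eight half-log concentrations up to 100 uM in 0.5% DMSO. STAT3 mRNA was quantified by TaqMan qRT-PCR, normalized to ACTB, GAPDH and POLR2A, and fitted bidirectionally against DMSO.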
# [2] = read-out: solute carrier (SLCO1B1), SLCO1B1 (gene 10599); assay: LTEA_HepaRG_SLCO1B1: Life Technologies and Expression Analysis (LTEA) Assay for solute carrier (SLCO1B1) using HepaRG (AID 2283530)
# How it was run: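 SLCO1B1 transcript levels were quantified by TaqMan qRT-PCR using three housekeeping genes for normalization. This followed 48 h chemical exposure (100 uM top, half-log, 8 points, 0.5% DMSO) of HepaRG liver cells, with gain or loss fitted relative to DMSO.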
# [3] = read-out: sulfotransferase 2A1 (SULT2A1), SULT2A1 (gene 6822); assay: LTEA_HepaRG_SULT2A1: Life Technologies and Expression Analysis (LTEA) Assay for sulfotransferase 2A1 (SULT2A1) using HepaRG (AID 2283531)
# How it was run: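 Expression change of SULT2A1, by qRT-PCR with three housekeeping-gene normalization, was scored bidirectionally versus DMSO. Cells: differentiated HepaRG, dosed in duplicate for 48 h across 8 points, highest 100 µM, half-log dilution, 0.5% DMSO.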
# [4] = read-out: Transforming Growth Factor (TGFA), TGFA (gene 7039); assay: LTEA_HepaRG_TGFA: Life Technologies and Expression Analysis (LTEA) Assay for Transforming Growth Factor (TGFA) using HepaRG (AID 2283532)
# How it was run: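 Differentiated human HepaRG cells, plated 48 h then switched to serum-free induction medium, were exposed in duplicate for 48 h to 8-point half-log series from 100 uM in 0.5% DMSO. TGFA mRNA measured by qRT-PCR, normalized to ACTB/GAPDH/POLR2A, bidirectional fit versus DMSO.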
# [5] = read-out: Transforming Growth Factor (TGFB1), TGFB1 (gene 7040); assay: LTEA_HepaRG_TGFB1: Life Technologies and Expression Analysis (LTEA) Assay for Transforming Growth Factor (TGFB1) Transporter using HepaRG (AID 2283533)
# How it was run: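 TGFB1 transcript measured by qRT-PCR with normalisation to three housekeeping genes (ACTB, GAPDH, POLR2A); human HepaRG line treated in duplicate for 48 hr with an 8-point series topping at 100 uM, 0.5% DMSO vehicle, bidirectionally fitted.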
# [6] = read-out: TIMP1, TIMP1 (gene 7076); assay: LTEA_HepaRG_TIMP1: Life Technologies and Expression Analysis (LTEA) Assay for TIMP1 using HepaRG (AID 2283534);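 as to outcome: TaqMan qRT-PCR signal normalized to ACTB GAPDH and POLR2A housekeeping genes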
# How it was run: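 Bidirectional change in TIMP1 transcript versus 0.5% DMSO, measured by TaqMan qRT-PCR with three housekeeping genes for normalization. HepaRG human liver cells dosed 48 h in duplicate, top concentration 100 uM with half-log dilutions.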
# [7] = read-out: Tumor necrosis factor receptor 1 (TNFRSF1A), TNFRSF1A (gene 7132); assay: LTEA_HepaRG_TNFRSF1A: Life Technologies and Expression Analysis (LTEA) Assay for Tumor necrosis factor receptor 1 (TNFRSF1A) using HepaRG (AID 2283535)
# Method: (§1) LTEA_HepaRG is a cell based, multiplexed-readout assay that uses HepaRG, a human liver cell line, with measurements taken at 48 hours after chemical dosing on a 96-well plate.LTEA_HepaRG_TNFRSF1A is one of 102 assay component(s) measured in the LTEA HepaRG cell culture assay. It is a marker of Cell proliferation, survival, death.Data from the assay component LTEA_HepaRG_TNFRSF1A was analyzed into 1 endpoint. This assay endpoint, LTEA_HepaRG_TNFRSF1A, was analyzed with bidirectional fitting relative to DMSO as the negative control and baseline of activity. Using a type of inducible reporter, measures of mRNA induction for gain or loss-of-signal activity can be used to understand regulation of transcription factor activity. To generalize the intended target to other relatable targets, this assay endpoint is annotated to the cytokine receptor intended target family, where the subfamily is TNF receptor.
# (§2) A total of 1060 chemcials from the ToxCast library were tested in eight-point concentration-response experiments. Cell culture and cytotoxicity assays were conducted at Thermo Fisher Scientific's Custom Services facility (Madison, WI). A single lot of human HepaRG cells (Thermo Fisher Scientific, Frederick, MD) was used for the cell culture experiments. 96-well format collagen type I coated plates of human HepaRG cells were prepared using established methods. Briefly, cryopreserved HepaRG cells were thawed, plated at a density of approximately 100,000 cells/well in HepaRG Thaw, Plate, and General Purpose media (HPRG770, Thermo Fisher Scientific), and incubated for 48 hours. 0.5% DMSO was selected as vehicle control to balance the requisite need of DMSO in HepaRG cultures to maintain differentiation (for example, baseline metabolism, proportions of hepatocytes vs. cholangiocytes), while enabling further hepatic receptor pathway activation (for example, PXR and CAR) in response to chemical exposure. 48 hours after plating, the culture medium was replaced with HepaRG Serum-Free Incudtion Media. Cells were exposed to each test chemical in duplicate and maintained in CO2 incubators for another 48 hours. Chemical plates were thawed to room temperature and 200x concentrations of treatment groups were prepared. 8-point conentration-reponse curves were made with the highest exposure at 100 uM, followed by half-log dilutions, all in 0.5% DMSO. Each test plate contained variouse controls, induction positive controls (1mM phenobarbital), cytotoxicity positive controls ([…] aflatoxin B1), vehicle controls (0.5% DMSO), and total lysis controls (0.5% DMSO). Cell morphology images were taken using an Essen IncuCyte FLR automated microscope, with six 96-well plates imaged in about 24 minutes. Images were captured and exported and JPEG files. Spent culture media was transfered to black-well plates for the LDH assay, and remaining media was sorted at -80 C for later use. Cells were treated with RLT buffer and frozen until shipped for gene expression analysis. Total RNA was isolated from the cell suspension in 75 uL of Buffer RLT (Qiagen, Germantown, MD 20874) by Quintiles/Expression Analysis (Durham, NC) using a custom isolation procedure. Total RNA from each plate well was transferred to a preamplification plate. Fluidigm's 96.96 Dynamic ArrayTM (Fluidigm, Amsterdam, the Netherlands) technology was used for gene expression analyses by quantitative reverse transcription polymerase chain reaction (qRT-PCR, performed by Quintiles/Expression Analysis, Durham, NC)89. Standard TaqManTM Assays (Applied Biosystems/ThermoFisher Scientific, Foster City, CA) were used to assess the expression of 93 genes selected based on their selectivity and sensitivity to important hepatic receptors known to be modulated by environmental chemicals; importance in human hepatocyte functionality; and hepatotoxicity. […]
# [8] = read-out: Thyroid Hormone Responsive (THRSP), THRSP (gene 7069); assay: LTEA_HepaRG_THRSP: Life Technologies and Expression Analysis (LTEA) Assay for Thyroid Hormone Responsive (THRSP) using HepaRG (AID 2283536)
# How it was run: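 Differentiated human HepaRG cells were exposed in duplicate for 48 h in serum-free induction medium to eight concentrations (top 100 uM, half-log steps, 0.5% DMSO). Expression was quantified by TaqMan qRT-PCR, normalized to ACTB, GAPDH and POLR2A, with bidirectional fitting against DMSO.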
# [9] = read-out: Cellular tumor antigen p53 (Homo sapiens) (UniProt P04637); assay: LTEA_HepaRG_TP53: Life Technologies and Expression Analysis (LTEA) Assay for Tumor Protein P53 (TP53) using HepaRG (AID 2283537)
# Method: as §1, with “plate.LTEA_HepaRG_TP53” for “plate.LTEA_HepaRG_TNFRSF1A”, “Oxidative Stress.Data” for “Cell proliferation, survival, death.Data”, “LTEA_HepaRG_TP53” for “LTEA_HepaRG_TNFRSF1A”, “LTEA_HepaRG_TP53,” for “LTEA_HepaRG_TNFRSF1A,”, “dna binding” for “cytokine receptor”, “tumor suppressor.” for “TNF receptor.”
# as §2
# [10] = read-out: UDP glucuronosyltransferase (UGT1A1), UGT1A1 (gene 54658); assay: LTEA_HepaRG_UGT1A1: Life Technologies and Expression Analysis (LTEA) Assay for UDP glucuronosyltransferase (UGT1A1) using HepaRG (AID 2283538)
# How it was run: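 Human liver HepaRG cultures receive test chemical for 48 h, up to 100 uM in 0.5% DMSO, with phenobarbital induction controls. UGT1A1 mRNA is measured by qRT-PCR and normalized to ACTB, GAPDH and POLR2A.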
# Signal transducer and activator of transcription 3 (Homo sapiens), sequence (P40763 whole entry, looked up): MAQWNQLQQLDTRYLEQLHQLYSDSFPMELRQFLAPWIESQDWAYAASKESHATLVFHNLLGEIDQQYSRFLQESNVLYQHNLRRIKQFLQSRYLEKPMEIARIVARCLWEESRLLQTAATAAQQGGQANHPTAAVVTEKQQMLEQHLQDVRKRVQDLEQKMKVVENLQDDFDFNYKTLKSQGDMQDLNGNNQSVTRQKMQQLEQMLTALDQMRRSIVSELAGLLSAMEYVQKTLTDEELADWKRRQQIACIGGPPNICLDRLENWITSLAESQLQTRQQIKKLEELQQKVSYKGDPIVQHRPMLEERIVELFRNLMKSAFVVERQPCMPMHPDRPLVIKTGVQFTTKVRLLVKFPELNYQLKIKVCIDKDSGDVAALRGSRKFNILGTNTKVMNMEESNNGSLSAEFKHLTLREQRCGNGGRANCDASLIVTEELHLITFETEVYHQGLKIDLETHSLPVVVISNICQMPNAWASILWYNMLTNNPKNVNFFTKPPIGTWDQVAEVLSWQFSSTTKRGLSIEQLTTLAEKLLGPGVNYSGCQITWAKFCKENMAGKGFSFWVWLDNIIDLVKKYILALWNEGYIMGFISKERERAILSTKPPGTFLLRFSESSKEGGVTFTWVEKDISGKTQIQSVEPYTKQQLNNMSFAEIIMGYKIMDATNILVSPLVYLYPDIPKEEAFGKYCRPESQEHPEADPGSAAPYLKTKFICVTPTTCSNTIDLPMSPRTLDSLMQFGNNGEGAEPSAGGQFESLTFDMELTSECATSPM
# Cellular tumor antigen p53 (Homo sapiens), sequence (P04637 whole entry, looked up): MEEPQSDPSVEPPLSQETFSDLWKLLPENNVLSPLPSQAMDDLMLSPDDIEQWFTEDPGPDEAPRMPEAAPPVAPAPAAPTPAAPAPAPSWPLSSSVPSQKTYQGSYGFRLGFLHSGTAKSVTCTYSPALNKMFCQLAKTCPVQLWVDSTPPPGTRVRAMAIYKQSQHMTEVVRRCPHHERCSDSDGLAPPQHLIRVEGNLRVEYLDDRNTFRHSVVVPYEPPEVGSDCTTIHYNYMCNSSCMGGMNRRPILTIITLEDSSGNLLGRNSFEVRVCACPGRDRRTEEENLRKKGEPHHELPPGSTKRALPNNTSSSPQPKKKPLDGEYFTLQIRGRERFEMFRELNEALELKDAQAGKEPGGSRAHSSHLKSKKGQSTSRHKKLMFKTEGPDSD
Structure (SMILES),outcome [1],outcome [2],outcome [3],outcome [4],outcome [5],outcome [6],outcome [7],outcome [8],outcome [9],AC50 [10],outcome [10],AC50 [1],AC50 [2],AC50 [3],AC50 [4],AC50 [6],AC50 [5],AC50 [7],AC50 [9]
CCCCOCCOCCO,inactive,inactive,inactive,inactive,inactive,inactive,inactive,inactive,inactive,50 µM (active),–,–,–,–,–,–,–,–,–
C=C(C)C(N)=O,inactive,inactive,inactive,inactive,inactive,inactive,inactive,inactive,inactive,–,inactive,–,–,–,–,–,–,–,–
O=C(c1ccc(OCCN2CCCCC2)cc1)c1c(-c2ccc(O)cc2)sc2cc(O)ccc12,–,–,–,–,inactive,–,inactive,inactive,inactive,50 µM (active),–,50 µM (active),68.7 µM (active),50 µM (active),75.2 µM (active),50 µM (active),–,–,–
COC(=O)c1ccc(C(=O)OC)cc1,inactive,inactive,inactive,inactive,inactive,inactive,inactive,inactive,inactive,–,inactive,–,–,–,–,–,–,–,–
C#C[C@]1(O)CC[C@H]2[C@@H]3CCc4cc(O)ccc4[C@H]3CC[C@@]21C,inactive,inactive,inactive,inactive,inactive,inactive,inactive,inactive,inactive,–,inactive,–,–,–,–,–,–,–,–
C[C@]12CC[C@@H]3c4ccc(O)cc4CC[C@H]3[C@@H]1CC[C@@H]2O,inactive,inactive,–,inactive,inactive,inactive,inactive,inactive,inactive,10.3 µM (active),–,–,–,50 µM (active),–,–,–,–,–
CC/C(=C(\c1ccccc1)c1ccc(OCCN(C)C)cc1)c1ccccc1,–,inactive,inactive,inactive,inactive,inactive,inactive,inactive,–,32.1 µM (active),inactive,60.3 µM (active) and 95.8 µM (active),45.8 µM (active),74.6 µM (active),94.2 µM (active),83.7 µM (active),73.5 µM (active),66.3 µM (active),45.8 µM (active) and 40 µM (active)

# Reference: PubChem BioAssay (EPA / NIEHS)
